# Assay outcomes: PubChem, National Center for Advancing Translational Sciences (NCATS)
# An excerpt weighted towards active compounds, which were near 1.2% of everything screened.
# Giardia FBPA inh-1: qHTS Assay for Inhibitors of Fructose-1,6-bisphosphate Aldolase from Giardia Lamblia. A8B2U2. purified Giardia FBPA. Potency, µM (top dose mostly 59.6 µM), usual class: inhibitors. 0.71% of 290,000 active. AID 2451, 2010; further: nearly all actives have a fitted effect of over 55% in size
# Target sequence (A8B2U2 whole entry, looked up): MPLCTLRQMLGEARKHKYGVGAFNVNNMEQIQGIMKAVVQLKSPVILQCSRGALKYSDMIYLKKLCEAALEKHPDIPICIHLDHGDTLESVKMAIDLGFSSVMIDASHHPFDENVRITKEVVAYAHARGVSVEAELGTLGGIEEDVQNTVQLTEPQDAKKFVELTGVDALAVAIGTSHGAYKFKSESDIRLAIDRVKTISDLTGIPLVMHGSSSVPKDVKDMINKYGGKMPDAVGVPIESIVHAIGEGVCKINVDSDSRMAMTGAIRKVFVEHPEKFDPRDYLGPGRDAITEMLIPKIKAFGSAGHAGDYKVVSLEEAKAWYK
#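 40 nM FBPA preincubated 10 min at RT with compound (up to 57.5 uM final), then substrate plus GAPDH/TPI/NAD/arsenate coupling and diaphorase/resazurin added. Fluorescence read after 20 min at RT, 525/598 nm.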
# AMA1-RON2 inh: qHTS for Inhibitors of AMA1-RON; Towards Development of Antimalarial Drug Lead: Primary Screen | Plasmodium falciparum AMA1 (3D7) - RON2 peptide interaction | AlphaScreen AMA1-biotinylated RON2 peptide binding | Potency, µM (highest dose often 58.2 µM), usual class: inhibitors | 0.2% of 360,000 active | AID 720542, 2013; further: nearly all actives have a fitted effect of over 45% in size
#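 AMA1 (3D7) with his tag at 25 nM final met compounds first, then biotinylated RON2 peptide at 25 nM; detection used donor plus acceptor beads, 10 µg/mL apiece, read by AlphaScreen after 30 min at room temperature.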
# NS1 inh: qHTS Assay for Inhibitors of Influenza NS1 Protein Function; Potency, µM (titrated, usually from 46.1 µM); 0.4% of 270,000 active; AID 2326, 2010; calls by dose curve; further: actives are rising curves; nearly all actives have a fitted effect of over 50% in size
#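 S. cerevisiae expressing influenza A NS1, grown in glucose, washed, then diluted 1:100 into pH 6.0 -URA galactose medium with 23 nl compound. Growth recovery read as OD600; NS1-free strain serves as control.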
# LmPK inh: qHTS Assay for Inhibitors of Leishmania Mexicana Pyruvate Kinase (LmPK). purified LmPK, Kinase-Glo ATP luminescence, 1 h. Potency, µM (series often up to 57.5 µM), usual class: inhibitors. 0.37% of 290,000 active
#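 Screened at intermediate enzyme activity to detect both inhibitors and activators: LmPK at 0.1 nM, with a 0.5 nM enzyme column as activation reference. PEP 0.5 mM, ADP 0.1 mM; ATP detected by luminescence after 1 h.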
# Tb PYK inh: qHTS of Trypanosoma Brucei Inhibitors | AID 624173, 2012 | Potency, µM (doses to about 76.8 µM), hits mostly inhibitors | 0.12% of 410,000 active | TbPYK enzyme, Kinase-Glo Plus ATP luminescence, 45 min | pyruvate kinase (Trypanosoma brucei), Q57TT1; further: nearly all actives have a fitted effect of over 50% in size
#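 Screened from lowest to highest concentration, compounds were pinned into TbPYK/substrate mixtures, and ADP (130 uM final) was added. Plates sat at room temperature for 45 min prior to Kinase-Glo Plus detection by luminescence.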
# Giardia growth: qHTS Assay for Inhibitors of Fructose-1,6-bisphosphate Aldolase from Giardia Lamblia: Giardia lamblia growth inhibition | 5% of 1,500 active | AID 2785, 2010 | shares compounds with Giardia FBPA inh-1 | Potency, µM (top dose mostly 57.5 µM), hits mostly inhibitors | Giardia lamblia trophozoite growth inhibition;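 further: trophozoites exposed to compound for 48 h at 37 °C; nearly all actives have a fitted effect of over 70% in size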
# Mammal cell tox: qHTS Assay for Inhibitors of Fructose-1,6-bisphosphate Aldolase from Giardia Lamblia: Mammalian cellular toxicity. shares compounds with Giardia FBPA inh-1. mammalian cell viability counter-screen, qHTS. Potency, µM (doses to about 57.5 µM), hits mostly inhibitors. 4% of 1,500 active. AID 2786, 2010;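 further: Chinese hamster ovary cells used as mammalian cytotoxicity surrogate; viability measured as cellular ATP by luminescence; compound exposure lasted 48 h before reading; nearly all actives have a fitted effect of over 60% in size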
# Giardia FBPA inh-2: qHTS Assay for Inhibitors of Fructose-1,6-bisphosphate Aldolase from Giardia Lamblia: Primary screen confirmation. shares compounds with Giardia FBPA inh-1. Potency, µM (highest dose often 57.5 µM), most hits filed as inhibitors. purified Giardia aldolase enzyme activity, qHTS. 5% of 1,500 active; further: nearly all actives have a fitted effect of over 45% in size
# Rabbit FBPA inh: qHTS Assay for Inhibitors of Fructose-1,6-bisphosphate Aldolase from Giardia Lamblia: Rabbit FBPA Selectivity; shares compounds with Giardia FBPA inh-1; Rabbit muscle FBPA enzyme inhibition, selectivity counter-screen; Potency, µM (doses to about 57.5 µM), hits mostly inhibitors; 4% of 1,500 active; further: nearly all actives have a fitted effect of over 60% in size
# Target sequence (P00883 whole entry, looked up): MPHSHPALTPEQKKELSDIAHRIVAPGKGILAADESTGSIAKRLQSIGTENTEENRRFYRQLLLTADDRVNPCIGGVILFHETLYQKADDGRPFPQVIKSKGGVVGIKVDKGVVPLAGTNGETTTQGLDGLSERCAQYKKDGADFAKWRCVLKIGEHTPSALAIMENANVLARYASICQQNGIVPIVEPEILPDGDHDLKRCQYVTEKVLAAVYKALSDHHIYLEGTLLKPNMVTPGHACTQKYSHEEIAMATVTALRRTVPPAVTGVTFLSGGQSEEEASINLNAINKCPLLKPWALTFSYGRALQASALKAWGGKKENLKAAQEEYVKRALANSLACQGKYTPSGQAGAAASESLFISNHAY
# GAPDH counter: qHTS Assay for Inhibitors of Fructose-1,6-bisphosphate Aldolase from Giardia Lamblia: Coupling assay counterscreen confirmation | shares compounds with Giardia FBPA inh-1 | GAPDH coupling enzyme counterscreen, biochemical, qHTS | Potency, µM (series often up to 57.5 µM), actives largely listed as inhibitors | 6% of 1,500 active; further: nearly all actives have a fitted effect of over 55% in size
# Hits are given with their value; . = inactive; ? = inconclusive; / = no result shown; [ ] = another dose, or the depositor's remark. Unless noted, the call rests on the fitted dose curve; in most records, active means well fitted curve in the direction sought with a large enough effect; inconclusive means small, poorly fitted or top-dose-only effect, or another doubt; inactive means no such curve, though single readings can be large; an effect the other way counts as inactive or inconclusive.
SMILES,Giardia FBPA inh-1,AMA1-RON2 inh,NS1 inh,LmPK inh,Tb PYK inh,Giardia growth,Mammal cell tox,Giardia FBPA inh-2,Rabbit FBPA inh,GAPDH counter
CCCCNC(=O)C1=C(N)C(C(=O)Nc2ccc(C)c(S(=O)(=O)N3CCCCC3)c2)SC1=Nc1ccc(C)cc1C (stereo unspecified),.,.,?,.,.,/,/,/,/,/
COC(=O)[C@H](Cc1ccccc1)NC(=O)O[C@@H]1Cc2cc(OC)ccc2O[C@H]1c1cccc(OC)c1,.,/,/,/,/,/,/,/,/,/
CCNc1nc(C(=O)O)nc(N2CCOCC2)n1,22µM,?,/,.,.,.[10.4 µM],.,.,.,.
Cc1ccc2[nH]c(-c3ccc(F)cc3F)cc(=O)c2c1,.,/,/,/,/,/,/,/,/,/
O=C1NC(C(=O)O)=CC(c2ccc([N+](=O)[O-])cc2)N1 (stereo unspecified),18µM,.,.,.,.,.,.,.,.,.
CCc1nn2c(=O)cc(COC(=O)c3cccc(NC(=O)COc4ccccc4)c3)nc2s1,/,/,/,/,.,/,/,/,/,/
CCOC(=O)C(Nc1ccc2ccccc2c1)C(=O)OCC,3.5µM,?,/,.,.,.,.,?,?,40µM
Cc1cc(C)nc(N2N=C(c3ccccc3)CC2=O)n1,.,.,.,.,.,/,/,/,/,/
Cc1cc(NC(=O)CN(C)CCOc2ccccc2)ccc1Br,15.8µM,?,/,.,.,?,.,.,.,.
NC(=NCc1ccc2c(c1)OCO2)NC(=O)c1ccccc1,1.4µM,.,.,.,.,.,.,.,.,.
CNC(=S)N/N=C/c1ccc(-c2ccc(C(=O)O)cc2)o1,18µM,.,.,14µM,.,.[10.4 µM],.,.,.,.
N/N=C1/CC(=O)NC(=O)N1,/,/,.,/,/,/,/,/,/,/
Cc1ccc(N2C(=O)NC(=O)/C(=C/C=C/c3ccco3)C2=O)cc1,.,.[2.32 µM],.,.,.,/,/,/,/,/
Cc1ccccc1C(N)c1ccncc1 (stereo unspecified),14µM,.,.,.,.,.,.,.,.,.
COc1cc(NC(=S)NCCCN2CCOCC2)c(OC)cc1Cl,.,.,/,.,.,/,/,/,/,/
Cc1cccc(C)c1NC(=O)c1cn(-c2ccccc2)nc1-c1ccccc1,.,.[11.6 µM],.,.,.,/,/,/,/,/
Cc1ccc(C(=O)CSc2ncn[nH]2)cc1,28µM,.,.,.,.,.[10.4 µM],.,.,.,.
O=C(Nc1nnc(C2=COCCO2)o1)c1ccc(S(=O)(=O)N2CCCCC2)cc1,15.8µM,.,/,.[11.5 µM],.,?,.,.,.,.
Cc1ccc(CNC(=O)c2ccc(S(=O)(=O)N3CCCCCC3)cc2)cc1,/,.,/,/,.,/,/,/,/,/
CC(=O)Nc1ccc(S(=O)(=O)N2CCN(Cc3cccc([N+](=O)[O-])c3)CC2)cc1,17.7µM,?,.,.,.,.,.,.,.,.
Cc1nnc(NC(=O)CN2CCN(Cc3ccccc3Cl)CC2)s1,4.5µM,.,.,.,.,.[10.4 µM],.,.,.,.
COc1ccc(OC)c(/C=N/NC(=O)c2[nH]ncc2Br)c1,.,.,.,.,.,/,/,/,/,/
CC(Sc1nc(N)cc(=O)[nH]1)C(=O)NNC(=O)c1cccc(Cl)c1 (stereo unspecified),/,.,/,/,.,/,/,/,/,/
CC1(C)SC2C(NC(=O)C(c3ccccc3)S(=O)(=O)O)C(=O)N2C1C(=O)O (stereo unspecified),/,/,/,/,.,/,/,/,/,/
CCNC(=S)N/N=C/c1ccc(C(=O)O)cc1,18µM,.,/,?,.,.[10.4 µM],.,.,.,.
SMILES,Giardia FBPA inh-1,AMA1-RON2 inh,NS1 inh,LmPK inh,Tb PYK inh,Giardia growth,Mammal cell tox,Giardia FBPA inh-2,Rabbit FBPA inh,GAPDH counter
COC(=O)c1c(NC(=O)CN2CCC(C(N)=O)CC2)c2c(C)cccc2n1C,.,.,?,.,.,/,/,/,/,/
CCN(CC)c1ccc(N=C2C(=O)Nc3ccccc32)cc1,.,?,.,?,?,.,.,0.26µM,?,0.73µM
O=C(O)CNc1ccc(C(=O)O)cc1,/,/,.,/,/,/,/,/,/,/
CCOC(=O)N1CCN(S(=O)(=O)c2ccc(C(=O)N(CCN(C)C)c3nc4ccc(Cl)cc4s3)cc2)CC1,/,.,.,.,.,/,/,/,/,/
COc1ccccc1C(=O)NC(=S)NNC(=O)c1sc2ccccc2c1Cl,.,.,.,.,.,/,/,/,/,/
CCN1CCN(Cc2ccc(C)cc2)CC1,.,.,.,.,.,/,/,/,/,/
O=C(Cc1c(F)cccc1Cl)NNC(=S)Nc1ccc(S(=O)(=O)Nc2ncccn2)cc1,14µM,.,.,.,.,.[10.4 µM],.,.,.,.
Cc1nnc(SCC2=C(C(=O)O)N3C(=O)C(NC(=O)c4cc(F)c(F)cc4Cl)C3SC2)s1 (stereo unspecified),20µM,.,/,.,.,?,.,.,.,.
C=CCNC(=S)N1CCN(Cc2ccccc2)CC1,18µM,?,.,.,.,.[10.4 µM],.,.,.,.
COc1ccc2c(c1)c(C(=O)N/N=C/c1cccc(O)c1)c(C)n2C,.,.,.,.,.,/,/,/,/,/
C=CCc1cc(C)ccc1OCCOCCN1CCN(C)CC1,16µM,.,.,.,.,.,.,.,.,.
CC(C)CCNC(=O)c1c[nH]c2ccc(S(=O)(=O)Nc3cccc(C(F)(F)F)c3)cc2c1=O,/,/,/,/,.,/,/,/,/,/
O=C1CCCC1C(O)c1ccc2ccccc2c1 (stereo unspecified),.,/,/,/,/,/,/,/,/,/
COc1ccc(CN(C)CC(=O)Nc2sc3c(c2C#N)CCC3)c(OC)c1,18µM,.,/,.,.,.[10.4 µM],.,.,.,.
Nc1ncnc(Sc2ccccc2)c1[N+](=O)[O-],.,.,.,.,.,/,/,/,/,/
CC(=O)Nc1nc(C)nc(-c2ccccc2)c1C(C)=O,16µM,.,.,.,.,.,.,.,.,.
